# Experimental data taken from the supplement of paper PMC12282887.
# ± gives the standard deviation of the averaged measurements.
# What was measured:
# Experiment in all cases: promoter activity interaction Z-score (Lux/OD deviation from empty-vector control); higher = stronger promoter induction by the compound
# [1] = system: E. coli BW25113 acrABp lux reporter
# How it was run: (§1)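 Every compound was given at four 1:2 dilutions, in biological duplicates, to E. coli BW25113 carrying low-copy luxCDABE promoter reporters in wild-type or single-gene deletion backgrounds. Growth in 40 µl LB Lennox in 384-well plates at 37°C was followed by OD600 and luminescence readings every 30 min for 12 h, integrated over 0–8 h for wild type and 1–9 h for deletion strains, with wells below 10% of the median growth value excluded. Scores are Z-transformed residuals of growth-normalised luminescence fitted against a control.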
# [2] = system: E. coli BW25113 micFp lux reporter
# How it was run: as §1
# [3] = system: E. coli BW25113 ompFp lux reporter
# How it was run: as §1
# [4] = system: E. coli BW25113 robp lux reporter
# How it was run: as §1
# [5] = system: E. coli BW25113 soxSp lux reporter
# How it was run: as §1
# [6] = system: E. coli BW25113 tolCp lux reporter
# How it was run: as §1
# [7] = 0.64 µg/ml, genetic background: wild type
# [8] = 0.64 µg/ml, genetic background: ΔmarA
# [9] = 0.64 µg/ml, genetic background: Δrob
# [10] = 0.64 µg/ml, genetic background: ΔsoxS
# [11] = 1.3 µg/ml, genetic background: wild type
# [12] = 1.3 µg/ml, genetic background: ΔmarA
# [13] = 1.3 µg/ml, genetic background: Δrob
# [14] = 1.3 µg/ml, genetic background: ΔsoxS
# [15] = 2.6 µg/ml, genetic background: wild type
# [16] = 2.6 µg/ml, genetic background: ΔmarA
# [17] = 2.6 µg/ml, genetic background: Δrob
# [18] = 2.6 µg/ml, genetic background: ΔsoxS
# [19] = 5.1 µg/ml, genetic background: wild type
# [20] = 5.1 µg/ml, genetic background: ΔmarA
# [21] = 5.1 µg/ml, genetic background: Δrob
# [22] = 5.1 µg/ml, genetic background: ΔsoxS
smiles,measurement,setting,value
C[n+]1ccc(-c2cc[n+](C)cc2)cc1 [Paraquat],promoter activity interaction Z-score,[1]; [7],0.0325 ± 0.07
same,promoter activity interaction Z-score,[1]; [8],0.871 ± 1.1
same,promoter activity interaction Z-score,[1]; [9],0.287 ± 0.14
same,promoter activity interaction Z-score,[1]; [10],-0.155 ± 0.38
same,promoter activity interaction Z-score,[1]; [11],-0.0426 ± 0.21
same,promoter activity interaction Z-score,[1]; [12],0.412 ± 0.8
same,promoter activity interaction Z-score,[1]; [13],0.484 ± 0.32
same,promoter activity interaction Z-score,[1]; [14],0.177 ± 0.18
same,promoter activity interaction Z-score,[1]; [15],0.406 ± 0.016
same,promoter activity interaction Z-score,[1]; [16],0.865 ± 0.77
same,promoter activity interaction Z-score,[1]; [17],0.362 ± 0.13
same,promoter activity interaction Z-score,[1]; [18],0.148 ± 0.023
same,promoter activity interaction Z-score,[1]; [19],0.966 ± 0.12
same,promoter activity interaction Z-score,[1]; [20],0.0695 ± 0.017
same,promoter activity interaction Z-score,[1]; [21],1.06 ± 0.54
same,promoter activity interaction Z-score,[1]; [22],0.747 ± 0.85
same,promoter activity interaction Z-score,[2]; [7],0.149 ± 0.24
same,promoter activity interaction Z-score,[2]; [8],1.489 ± 0.0083
same,promoter activity interaction Z-score,[2]; [9],1.28 ± 0.4
same,promoter activity interaction Z-score,[2]; [10],-0.129 ± 0.0025
same,promoter activity interaction Z-score,[2]; [11],0.566 ± 0.14
same,promoter activity interaction Z-score,[2]; [12],2.36 ± 0.1
same,promoter activity interaction Z-score,[2]; [13],2.69 ± 0.87
same,promoter activity interaction Z-score,[2]; [14],-0.0229 ± 0.11
same,promoter activity interaction Z-score,[2]; [15],1.23 ± 0.11
same,promoter activity interaction Z-score,[2]; [16],3.79 ± 0.15
same,promoter activity interaction Z-score,[2]; [17],4.57 ± 1.3
same,promoter activity interaction Z-score,[2]; [18],-0.156 ± 0.22
same,promoter activity interaction Z-score,[2]; [19],3.89 ± 0.099
same,promoter activity interaction Z-score,[2]; [20],5.91 ± 1.2
same,promoter activity interaction Z-score,[2]; [21],8.849 ± 0.017
same,promoter activity interaction Z-score,[2]; [22],-0.509 ± 0.16
same,promoter activity interaction Z-score,[3]; [7],0.528 ± 0.083
same,promoter activity interaction Z-score,[3]; [8],0.49 ± 0.27
same,promoter activity interaction Z-score,[3]; [9],0.489 ± 0.56
same,promoter activity interaction Z-score,[3]; [10],0.272 ± 0.36
same,promoter activity interaction Z-score,[3]; [11],0.484 ± 0.34
same,promoter activity interaction Z-score,[3]; [12],0.321 ± 0.0078
same,promoter activity interaction Z-score,[3]; [13],0.81 ± 0.54
same,promoter activity interaction Z-score,[3]; [14],0.308 ± 0.03
same,promoter activity interaction Z-score,[3]; [15],0.864 ± 0.28
same,promoter activity interaction Z-score,[3]; [16],0.472 ± 0.45
same,promoter activity interaction Z-score,[3]; [17],1.09 ± 0.6
same,promoter activity interaction Z-score,[3]; [18],0.514 ± 0.2
same,promoter activity interaction Z-score,[3]; [19],1.34 ± 0.52
same,promoter activity interaction Z-score,[3]; [20],0.867 ± 0.69
same,promoter activity interaction Z-score,[3]; [21],1.96 ± 1.2
same,promoter activity interaction Z-score,[3]; [22],-2.03
same,promoter activity interaction Z-score,[4]; [7],-0.182 ± 0.091
same,promoter activity interaction Z-score,[4]; [8],0.325 ± 0.15
same,promoter activity interaction Z-score,[4]; [9],0.533 ± 0.16
same,promoter activity interaction Z-score,[4]; [10],0.786 ± 0.081
same,promoter activity interaction Z-score,[4]; [11],0.394 ± 0.0088
same,promoter activity interaction Z-score,[4]; [12],-0.0344 ± 0.25
same,promoter activity interaction Z-score,[4]; [13],0.769 ± 0.054
same,promoter activity interaction Z-score,[4]; [14],1.6 ± 0.18
same,promoter activity interaction Z-score,[4]; [15],0.405 ± 0.13
same,promoter activity interaction Z-score,[4]; [16],-0.176 ± 0.36
same,promoter activity interaction Z-score,[4]; [17],-0.103 ± 0.18
same,promoter activity interaction Z-score,[4]; [18],0.939 ± 0.087
same,promoter activity interaction Z-score,[4]; [19],-1.49 ± 0.031
same,promoter activity interaction Z-score,[4]; [20],-1.22 ± 0.88
same,promoter activity interaction Z-score,[4]; [21],-1.65 ± 0.29
same,promoter activity interaction Z-score,[4]; [22],-2.13
same,promoter activity interaction Z-score,[5]; [7],2.83 ± 0.11
same,promoter activity interaction Z-score,[5]; [8],2.9 ± 0.097
same,promoter activity interaction Z-score,[5]; [9],3.15 ± 0.6
same,promoter activity interaction Z-score,[5]; [10],3.26 ± 0.44
same,promoter activity interaction Z-score,[5]; [11],4.46 ± 0.059
same,promoter activity interaction Z-score,[5]; [12],4.28 ± 0.14
same,promoter activity interaction Z-score,[5]; [13],5.3 ± 1.6
same,promoter activity interaction Z-score,[5]; [14],4.33 ± 0.021
same,promoter activity interaction Z-score,[5]; [15],6.809 ± 0.059
same,promoter activity interaction Z-score,[5]; [16],7.02 ± 1.1
same,promoter activity interaction Z-score,[5]; [17],7.7 ± 0.67
same,promoter activity interaction Z-score,[5]; [18],5.69 ± 0.3
same,promoter activity interaction Z-score,[5]; [19],13.3 ± 0.42
same,promoter activity interaction Z-score,[5]; [20],13.9 ± 0.57
same,promoter activity interaction Z-score,[5]; [21],13.2 ± 0.83
same,promoter activity interaction Z-score,[5]; [22],7.48 ± 0.55
same,promoter activity interaction Z-score,[6]; [7],0.284 ± 0.95
same,promoter activity interaction Z-score,[6]; [8],0.749 ± 0.29
same,promoter activity interaction Z-score,[6]; [9],0.775 ± 0.4
same,promoter activity interaction Z-score,[6]; [10],-0.838 ± 0.78
same,promoter activity interaction Z-score,[6]; [11],-0.11 ± 0.4
same,promoter activity interaction Z-score,[6]; [12],1.44 ± 1.1
same,promoter activity interaction Z-score,[6]; [13],0.62 ± 0.32
same,promoter activity interaction Z-score,[6]; [14],0.0157 ± 0.29
same,promoter activity interaction Z-score,[6]; [15],2.66 ± 0.41
same,promoter activity interaction Z-score,[6]; [16],3 ± 0.23
same,promoter activity interaction Z-score,[6]; [17],2.88 ± 0.087
same,promoter activity interaction Z-score,[6]; [18],-0.245 ± 1.2
same,promoter activity interaction Z-score,[6]; [19],3.73 ± 0.21
same,promoter activity interaction Z-score,[6]; [20],6.42 ± 0.38
same,promoter activity interaction Z-score,[6]; [21],3.99 ± 0.79
same,promoter activity interaction Z-score,[6]; [22],-0.515 ± 0.099
